FBW7 activator: FBW7 E3 ligase activators, primary screen, biochemical, AlphaScreen, human; F-box/WD repeat-containing protein 7 (Homo sapiens), Q969H0; AlphaScreen FBW7–phospho-cyclin E peptide binding, activator screen; normalized activity (activation), % at 26.1 µM; 0.13% of 650,000 active; AID 1259310, 2017; in the data active = normalized activity above about 1.9%;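 note: purified mutant Fbw7 with reduced substrate affinity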
Target sequence (Q969H0 whole entry, looked up): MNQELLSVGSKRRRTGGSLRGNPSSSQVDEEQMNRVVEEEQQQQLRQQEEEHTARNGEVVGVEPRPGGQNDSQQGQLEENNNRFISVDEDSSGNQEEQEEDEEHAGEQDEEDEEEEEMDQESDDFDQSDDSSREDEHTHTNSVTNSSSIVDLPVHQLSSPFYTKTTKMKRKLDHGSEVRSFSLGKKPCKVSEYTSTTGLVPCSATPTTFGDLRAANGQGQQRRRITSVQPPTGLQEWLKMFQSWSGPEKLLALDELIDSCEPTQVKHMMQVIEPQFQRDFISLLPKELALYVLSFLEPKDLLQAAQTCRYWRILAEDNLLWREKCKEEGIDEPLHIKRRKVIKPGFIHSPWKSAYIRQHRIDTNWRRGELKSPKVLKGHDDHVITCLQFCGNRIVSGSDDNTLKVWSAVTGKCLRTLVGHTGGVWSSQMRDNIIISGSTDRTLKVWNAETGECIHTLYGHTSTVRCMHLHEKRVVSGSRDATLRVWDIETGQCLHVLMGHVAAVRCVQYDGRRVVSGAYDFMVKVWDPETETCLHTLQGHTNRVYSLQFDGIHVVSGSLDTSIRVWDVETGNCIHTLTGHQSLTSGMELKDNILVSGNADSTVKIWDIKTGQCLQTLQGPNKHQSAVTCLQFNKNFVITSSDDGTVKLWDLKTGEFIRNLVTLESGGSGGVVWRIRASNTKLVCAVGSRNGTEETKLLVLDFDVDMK
GPR151 ag: activators of human GPR151, primary screen, cell-based, PathHunter beta-arrestin, luminescence; PathHunter beta-arrestin GPR151 cells; G-protein coupled receptor 151 (Homo sapiens), Q8TDV0; activation, % at 11.2 µM; 1% of 650,000 active; in the data active = activation above about 4.9%
TEAD-YAP block: TEAD-YAP interaction inhibition, primary screen, TEAD-YAP interaction inhibitor project, luminescence, HEK-TIYL cells; TEAD-Gal4/YAP UAS-luciferase luminescence; inhibition, % at 9.12 µM; 1.4% of 640,000 active; AID 1259422, 2018; in the data active = inhibition above about 32%
MITF primary: MITF inhibitors, primary screen, biochemical, AlphaScreen, human; Microphthalmia-associated transcription factor (Homo sapiens), O75030; 0.91% of 650,000 active; AlphaScreen MITF homodimerization, bead proximity signal; inhibition, % at 2.6 µM; in the data active = inhibition above about 50%
GPR151 conf act: GPR151 activators, triplicate retest, confirmation, cell-based, PathHunter beta-arrestin, luminescence; shares compounds with GPR151 ag; 6,700 tested, under 10 active; activation, % at 11.2 µM; GPR151 PathHunter beta-arrestin cells, 90 min; % of EA-reagent control over plate median;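 active = mean percent activation across replicates above the confirmation screen cutoff of 4.91%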
GPR119 counter: GPR119 activators in beta-arrestin cells, counter-screen for GPR151 activator project, cell-based, PathHunter beta-arrestin, luminescence, triplicate. activation, % at 11.2 µM. 90 min; 0 = compound-well median, 100 = enzyme-acceptor control. shares compounds with GPR151 ag. 0.3% of 6,700 active;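 active = mean percent activation in the counterscreen above 29.09%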;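 note: counterscreen on off-target GPR119 to flag nonselective hits from the GPR151 activator screen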
Numbers stand for hits; n = inactive; x = no result shown; ! = not confirmed by another sample. The list is not random: actives were taken first. Their share in the collection is about 3.5%.

SMILES	FBW7 activator	GPR151 ag	TEAD-YAP block	MITF primary	GPR151 conf act	GPR119 counter
COc1ccc(C(=O)NCCc2sc(-c3ccccc3)nc2C)cc1	n	5.2	n	n	n	n
O=C1CCSc2c1cccc2C(=O)NCc1ccc2c(c1)OCO2	n	5.6	n	n	n	n
COc1cc(N2CCOCC2)ccc1Nc1cc(NCc2ccccc2)c(C(F)(F)F)cn1	n	n	n	n	x	x
CCNC(=O)C(C)Oc1ccc(Cl)cc1C (stereo unspecified)	n	5.5	n	n	n	n
COC(=O)c1c(C)[nH]c(C(=O)COC(=O)CCc2ccc(OC)c(OC)c2)c1C	n	5.7	n	n	n	n
O=C1CCCN1CCCNc1nc(NCc2cccc(C(F)(F)F)c2)c2ncn(C3CCCCC3)c2n1	n	5.9	n	n	n	n
COCCOC(=O)c1[nH]c2c(c1C)C(=O)CC(c1ccc(OC)c(OC)c1)C2 (stereo unspecified)	n	n	n	n	x	x
CC(NC(=O)c1ccc(F)c(S(=O)(=O)N2CCOCC2)c1)C1CC2CCC1C2 (stereo unspecified)	n	n	n	n	x	x
Cc1csc(CN(C)C(=O)CC2C(=O)NCCN2CC2CCCCC2)n1 (stereo unspecified)	n	5.3	n	n	n	n
CCc1c(C)nc2cc(-c3ccc(OC)c(OC)c3)nn2c1NCCCn1ccnc1	n	6.3	n	n	n	n
O=C(O)C(CSc1ncccn1)CSc1ncccn1	n	n	n	n	x	x
Cn1nc(C(=O)NNC(=O)c2ccc(OC(F)(F)F)cc2)c2ccccc2c1=O	n	n	n	n	x	x
O=C(O)c1ccc(NC(=O)c2ccccc2NC(=O)c2cccc(Br)c2)cc1	n	5.5	n	n	n	n
O=C(CN1CCN(S(=O)(=O)c2ccc3c(c2)OCCO3)CC1)c1ccco1	n	n	n	n	x	x
COc1cc(C2C(C(N)=O)=C(C)Nc3ncnn32)cc(OC)c1OC (stereo unspecified)	n	n	n	n	x	x
N#CCOc1ccc(C2NC(=O)c3ccccc3N2)cc1 (stereo unspecified)	n	n	n	n	x	x
COc1ccccc1CCN1C(=O)CCC1CCNCCOc1ccccc1 (stereo unspecified)	n	7.1	n	n	n	n
CC(C)(C)C#C/C=N/n1nnc(-c2ccccc2)n1	n	5.8	n	n	n	n
CCCCCCCC(=O)NNC(=O)c1ccc(Cl)cc1	n	n	n	n	x	x
CCN(CC)c1ccc(/C=N/NC(=O)c2ccc(O)cc2O)cc1	n	6.0	74	n	n	n
O=C(Nc1cc(C(=O)N2CCCC2)ccc1N1CC2CC(C1)c1cccc(=O)n1C2)c1ccc(F)cc1 (stereo unspecified)	n	n	n	n	x	x
CC(=O)Nc1ccc(S(=O)(=O)N2CCN(c3c(Cl)cccc3[N+](=O)[O-])CC2)cc1	n	n	n	n	x	x
Cc1ccc(C(=O)Nc2ccc3oc(-c4ccncc4)nc3c2)cc1C	n	4.9	n	n	n	n
COc1ccc(C)cc1NC(=O)C(=O)NNC(=O)c1ccccc1OC	n	n	n	n	x	x
CCc1cn[nH]c1C1CCN(C(=O)C(=O)c2ccccc2)CC1	n	n	n	n	x	x
SMILES	FBW7 activator	GPR151 ag	TEAD-YAP block	MITF primary	GPR151 conf act	GPR119 counter
CCCCN(c1ccccc1)S(=O)(=O)c1ccc2c(c1)OCCN2C	n	n	n	n	x	x
CCOc1ccccc1OCCCN1CCNCC1	n	n	n	n	x	x
O=[N+]([O-])c1ccc(-c2nc(C=Nc3cc(Cl)ccc3Cl)c(O)o2)cc1	n	n	n	n	x	x
CCOC(=O)N1CCN(Cc2nc3c(c(=O)[nH]c(=O)n3C)n2Cc2ccc(C)cc2)CC1	n	n	n	n	x	x
Cc1ccc(N2C(c3ccc(N(C)C)cc3)C(=O)C2N2C(=O)c3ccccc3C2=O)cc1 (stereo unspecified)	n	8.4	n	n	n	n
Cc1ccccc1-c1ccc(C(=O)N2CCN(C)CC2)c(N2CCOCC2)n1	n	n	n	n	x	x
CCOc1ccc(NC(=O)CCCOc2ccc(Cl)cc2Cl)cc1	n	n	n	n	x	x
CCOC(=O)C1CCCN(c2ncnc3scc(-c4ccccc4)c23)C1 (stereo unspecified)	n	n	n	n	x	x
COc1ccccc1/C=C/C(=O)c1ccc(O)cc1	n	n	n	n	x	x
CCn1c(SCC(=O)Nc2ccc(C(=O)OC)cc2)nc2cccnc21	n	5.5	n	n	n	n
O=C(O)c1cc(C2COc3ccccc3O2)nc2ccc(-c3cn[nH]c3)cc12 (stereo unspecified)	n	13	n	n	n	n
CCN1CCSc2ccc(C(=O)NCc3ccc(C)cc3)cc21	n	6.4	n	n	n	n
COc1cc2c(cc1/C=C1/C(C)=C(C#N)c3nc(N)c(C#N)c(C)c31)OCO2	n	n	n	n	x	x
CCn1c(SCC(N)=O)nc2ccc(Br)cc2c1=O	n	5.4	n	n	n	n
COc1ccc(CCNC(=O)CCNC(=O)Cn2cnc3ccccc3c2=O)cc1OC	n	n	n	n	x	x
O=C(CC1S\C(=N/N=C/C=C/c2ccccc2)NC1=O)Nc1ccccc1F (stereo unspecified)	n	7.8	n	n	n	n
CC(C)C(=O)OCCN1C(=O)c2cccc3c(N4CCOCC4)ccc(c23)C1=O	n	6.6	n	n	n	n
Cc1ccc(C2=CC(c3ccc(Cl)cc3)n3nc(CCCO)nc3N2)cc1 (stereo unspecified)	n	n	n	n	x	x
COc1ccc(C2(CC(=O)N3CC[C@@H](O)C3)CC(=O)N(CCC(C)C)C2=O)cc1 (stereo partly specified)	n	6.7	n	n	n	n
COc1ccc(NC(=O)NCc2ccncc2)cc1	n	n	n	n	x	x
COc1ccc(OC)c(C(C)NC(=O)C2CC2)c1 (stereo unspecified)	n	n	n	n	x	x
CCCOC(=O)CN1C(=O)c2ccc(Br)cc2C1=O	n	8.7	n	n	n	n
COc1ccccc1NC(=O)N1CCC(C(=O)Nc2cc(C)cc(C)c2)CC1	n	n	n	n	x	x
CC(C)N(CCNC1CCS(=O)(=O)C1)C(C)C (stereo unspecified)	n	8.4	n	n	n	n
COCCNC(=O)C1CCCN(S(=O)(=O)c2c(C)noc2/C=C/c2cccs2)C1 (stereo unspecified)	n	5.3	n	n	n	n
CCOC(=O)N1CCN(C(=O)CSc2cn(Cc3ccccc3C)c3ccccc23)CC1	n	n	n	n	x	x
COc1ccc(N2C(=O)NC(=O)/C(=C\c3ccc(F)cc3)C2=O)cc1	n	5.5	n	n	n	n
CC(=O)Nc1ccc(CN2CCC3(CCC(CNC(=O)C4CCCO4)O3)CC2)cc1 (stereo unspecified)	n	n	n	n	x	x
